# According to PubChem BioAssay (NCI):
# Compounds without any hit were thinned out: in the full panel of roughly 79,000, 15% have a hit. Unmarked numbers belong to inactive results. Activity calls are given as the source filed them. Rule as the data show it: active = growth inhibition above about 70%; inactive = the rest.
# Tests used:
# [1] = NCI Yeast Anticancer Drug Screen. Data for the rad50 strain (AID 155);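 also: 0% = growth of vehicle-only cultures of the same strain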; conditions: S. cerevisiae rad50 strain growth inhibition, hits give high values
# In short: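 Compounds were tested on a yeast strain with an engineered DNA damage repair alteration; the reported value is growth inhibition normalised to vehicle treatment.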
# [2] = NCI Yeast Anticancer Drug Screen. Data for the mec2-1 strain (AID 157); conditions: S. cerevisiae mec2-1 strain, hits give high values
# In short: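 Vehicle-treated cultures served as reference for growth inhibition of compound-exposed mec2-1 yeast.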
# [3] = NCI Yeast Anticancer Drug Screen. Data for the sgs1 mgt1 strain (AID 161);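 also: 0% = growth of cultures given vehicle only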; conditions: S. cerevisiae sgs1 mgt1 strain, hits give high values
# In short: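 Genetically altered yeast, compound exposure, growth inhibition relative to vehicle.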
# [4] = NCI Yeast Anticancer Drug Screen. Data for the cln2 rad14 strain (AID 165);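 also: 0% = growth equal to vehicle treated cultures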; conditions: S. cerevisiae cln2 rad14 strain, hits give high values
# In short: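 Each compound was tested on cln2 rad14 yeast. Inhibition of growth was calculated against vehicle-exposed controls.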
# [5] = NCI Yeast Anticancer Drug Screen. Data for the bub3 strain (AID 167); conditions: S. cerevisiae bub3 mutant strain, hits give high values
# In short: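 Growth of a checkpoint-deficient yeast mutant is measured after compound exposure. Values represent inhibition relative to vehicle.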
# [6] = NCI Yeast Anticancer Drug Screen. Data for the mlh1 rad18 strain (AID 175); conditions: S. cerevisiae mlh1 rad18 strain growth inhibition, hits give high values
# In short: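 Vehicle-treated cultures served as the reference for growth inhibition in a yeast strain carrying DNA damage repair alterations exposed to each compound.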
# [7] = at 5.0 µM (retest, dose inferred, filed as 0.5)
# [8] = at 50.0 µM (retest, dose inferred, filed as 5.0)
SMILES,"growth inhibition [1, 7] [%]","growth inhibition [1, 8]",growth inhibition ([1]; at 50.0 µM),"growth inhibition [2, 7] [%]","growth inhibition [2, 8]",growth inhibition ([2]; at 50.0 µM),"growth inhibition [3, 7] [%]","growth inhibition [3, 8]",growth inhibition ([3]; at 50.0 µM),"growth inhibition [4, 7] [%]","growth inhibition [4, 8]",growth inhibition ([4]; at 50.0 µM),"growth inhibition [5, 7] [%]","growth inhibition [5, 8]",growth inhibition ([5]; at 50.0 µM),"growth inhibition [6, 7] [%]","growth inhibition [6, 8]",growth inhibition ([6]; at 50.0 µM)
O=C1CC(O)CC(=O)C1=C(O)CCCCCCCCCCc1ccccc1 (stereo not given),25,41%,66.4%,25,39%,85.3% (active),36,57%,74.2% (active),24,33%,81.5% (active),30,54%,85.7% (active),40,62%,65.8%
COc1ccc(CSC2=C(C#N)C(=O)NC3(CCCCC3)S2)cc1,23,11%,3.6%,-1,4%,2.25%,23,14%,6.2%,-1,16%,28.5%,6,6%,-13.2%,18,-2%,7.75%
O=[N+]([O-])c1ccc(C2=Nn3cnnc3SC2)o1,2,36%,81.7% (active),5,35%,20.9%,27,73% (active),80.8% (active),1,29%,78.5% (active),4,75% (active),59.3%,18,84% (active),86.7% (active)
CCN(CC)CCOc1cccc2c1C(=O)c1c(O)cccc1C2=O,12,72% (active),59.4%,-21,70% (active),39.3%,4,54%,71.2% (active),5,38%,74.3% (active),8,47%,35.9%,-1,79% (active),62.4%
CCCCN(CCCC)CC(O)c1cc(-c2ccc(Cl)cc2)nc2c(C)cccc12 (stereo not given),0,94% (active),98% (active),2,95% (active),97.3% (active),19,96% (active),98.4% (active),-4,91% (active),95.8% (active),-7,94% (active),89.8% (active),7,95% (active),95.9% (active)
CC(=O)OC1CCC2(C)C(CCC3C2CCC2(C)C4CCC32OC(=O)C4CC(=O)O)C1 (stereo not given),3,36%,86.6% (active),-32,48%,89.5% (active),-12,13%,89.5% (active),7,49%,90.5% (active),-2,49%,73% (active),10,65%,93.5% (active)
COc1ccc(-c2c(-c3ccccc3)c(C)nc3[nH]c(=S)[nH]c(=S)c23)cc1OC,-4,69%,92.2% (active),-2,58%,92.8% (active),7,89% (active),94.4% (active),7,81% (active),93.2% (active),0,91% (active),69.8%,-30,79% (active),94.9% (active)
CCC(CO)Nc1nc2cc(Br)ccc2c2ccc(Br)cc12 (stereo not given),36,92% (active),92.6% (active),10,96% (active),95.5% (active),62,93% (active),96.2% (active),8,93% (active),93.8% (active),47,94% (active),91.9% (active),18,93% (active),95.8% (active)
CSc1ccc(/C=C2\CNC/C(=C\c3ccc(SC)cc3)C2=O)cc1,12,18%,47.4%,15,19%,55.2%,26,32%,69.8%,23,29%,46.9%,17,23%,35%,24,33%,71.6% (active)
CCN(CC)CC(O)c1ccc2cc(Cl)c3ccccc3c2c1 (stereo not given),15,99% (active),99.5% (active),4,99% (active),99.5% (active),25,99% (active),99.6% (active),8,99% (active),99.3% (active),16,98% (active),99.5% (active),29,99% (active),99.6% (active)
